Inconclusive results are not listed. A number with no mark means an inactive call. Activity calls are given as the source filed them. The call rests on the fitted dose curve; in most records, active means well fitted inhibition curve with a large enough effect in the signal ratio in the repeat runs (not every such curve was filed as active); inconclusive means weak or mixed curves, or effect the other way; inactive means flat fitted curve, though single readings scatter; the % refers to the signal ratio.
Assay: cAMP Responsive Elements (CRE) small molecule antagonists, cell-based qHTS assay (AID 1963591)
Conditions: CRE-bla HEK293T, beta-lactamase FRET ratio; series mostly up to 92.4 µM; activity change, negative = inhibition: at the top concentration
Excerpt: U.S. Tox21 Program National Center for Advancing Translational Sciences [NCATS] Division of Preclinical Innovation [DPI] U.S. Environmental Protection Agency [EPA] National Institutes of Environmental Health Sciences [NIEHS] National Toxicology Program [NTP] U.S. Food and Drug Administration [FDA] Tox21 Assay Overview: CREB (cyclic-AMP Responsive Element Binding Protein) is a cellular transcription factor. It binds to certain DNA sequences called cAMP Responsive Elements (CRE) and regulates the transcription of the genes. […] This cell line can be used to find agonists/antagonists of the cyclic AMP signaling pathway. The activation of the report gene under culture conditions can be detected by fluorescence intensity. This cell line has been used to screen the Tox21 10K compound library to […].
Tox21 Assay Protocol Summary: CRE-bla Hek 293T cells were suspended in assay medium (DMEM containing 10% dialyzed FBS, 0.1 mM NEAA, 1 mM sodium pyruvate and 25 mM HEPES) and dispensed at 2,000 cells/4 uL /well into 1536-well black wall/clear bottom plates using a Multidrop Combi (ThermoFisher Scientific, Waltham, MA) dispenser. After the assay plates were incubated at 37 C/5% CO2 for 18 hrs, 23 nL of compounds dissolved in DMSO, positive controls or DMSO only was transferred to the assay plate by a pintool workstation (Kalypsys, San Diego, CA), followed by addition of 1 […] uL of 1.25uM NKH477 (0.25 uM as final concentration) in assay medium using a Flying Reagent Dispenser (Aurora Discovery, San Diego, CA). The plates were incubated at 37 C and 5% CO2 for 3 hrs. Then 1 uL of LiveBLAzer B/G FRET substrate (Invitrogen, Carlsbad, CA) was added to each well using Bioraptr Flying Reagent Dispenser (FRD, Aurora Discovery, San Diego, CA). The plates were incubated at room temperature for 2 h.
On the % scale 0 is the no-effect control and ±100 the full control effect; potency means the concentration at half of the fitted maximal effect.

Row | Structure (SMILES) | activity change, negative = inhibition | Potency
1 | NCCCC(N)(C(=O)O)C(F)F (stereo not given) | -8.49% [at 42.4 µM] | 
2 | CC(C)c1cccc(C(C)C)c1NC(=O)NS(=O)(=O)c1cc(C(C)(C)O)co1 | -6.57% | 
3 | CCCC(=O)OC/C=C(\C)CCC=C(C)C | 6.25% | 
4 | O=C(Cl)c1ccc([N+](=O)[O-])cc1 | -1.46% | 
5 | CCCCCCCC/C=C/CCCOC(C)=O | 5.69% | 
6 | CC(=O)OCC(=O)[C@@]1(O)[C@H](C)C[C@H]2[C@@H]3CCC4=CC(=O)C=C[C@]4(C)[C@@]3(F)[C@@H](O)C[C@@]21C | 0.167% [at 42.4 µM] | 
7 | CC/C=C\CCCCCCCCCCOC(C)=O | -8.55% | 
8 | CCCCOC(=O)CCCCC(=O)OCCCC | -9.68% | 
9 | C[C@@]12CCC[C@H]1[C@@H]1CC[C@H]3C[C@@H](O)CC[C@]3(C)[C@H]1CC2 | 8.31% [at 42.4 µM] | 
10 | C[C@]12CC[C@@H]3c4ccc(O)cc4CC[C@H]3[C@@H]1CC[C@@H]2OC(=O)CCC1CCCC1 |  | inactive
11 | COC(=O)[C@@H](N)Cc1ccc(O)c(O)c1 | -2.58% [at 42.4 µM] | 
12 | CC(C)C(C)(C)C(C)(C)C(C)(C)S | -10.2% | 
13 | CC(C)c1ccccc1C(C)C | 1.16% | 
14 | CCCCCCCCCCCCOC(C)=O | -13.8% | 
15 | CCC(C)COC(C)=O (stereo not given) | 5.71% | 
16 | COc1cc(Cc2cnc(N)nc2N)cc(OC)c1OC |  | inactive
17 | CCCCCC/C=C\CCCCCCCC(=O)O | 0.956% | 
18 | CCCCCCCCCCCCCCCCC(C(=O)O)C(O)(CC(=O)O)C(=O)O (stereo not given) | 4.39% [at 42.4 µM] | 
19 | CC(CCO)CCCC(C)(C)O (stereo not given) | 0.956% | 
20 | Cc1ncc([C@@H](CCCCCCc2ccc3c(n2)NCCC3)CC(=O)O)cn1 |  | 0.545 µM (active)

Row | Structure (SMILES) | activity change, negative = inhibition | Potency
21 | N=C(N)N | -14.8% [at 42.4 µM] | 
22 | CCCCN1C[C@H](O)[C@@H](O)[C@H](O)[C@H]1CO | -3.28% [at 42.4 µM] | 
23 | Cc1[nH]c(C)c(Cl)c(=O)c1Cl | -0.412% [at 18.9 µM] | 
24 | CC(C)(C)c1ccc(OC2CCCCC2O)cc1 (stereo not given) | -71.6% | 
25 | OCCN1CCOCC1 | -1.37% | 
26 | CC(=O)Nc1cccc(N)c1 | 0.226% | 
27 | O=C(O)/C=C/c1ccc(O)c(O)c1 | 3.26% | 
28 | O=[N+]([O-])c1cccc(Cl)c1Cl | 2.59% | 
29 | CC(=O)c1ccc(OCC(=O)N2CCCCC2)cc1 | 0.402% [at 42.4 µM] | 
30 | N[C@@H](CS)C(=O)O | 5.73% | 
31 | Nc1cccc([N+](=O)[O-])c1 | 4.08% | 
32 | CNCCCC1c2ccccc2C=Cc2ccccc21 | -23.8% [at 42.4 µM] | 
33 | Cc1ccc(C#N)cc1 | -0.766% | 
34 | CC(C)(C)C1=CC(=O)C=C(C(C)(C)C)C1=O | 2.99% | 
35 | CCCCCCCCCCCCCCOS(=O)(=O)O | -11.4% | 
36 | CCCOc1ccc2c(c1)CC[C@@H]1[C@@H]2CC[C@]2(C)C(OC)CC[C@@H]12 (stereo not given in full) | 2.25% [at 42.4 µM] | 
37 | CCCNC(C)(C)COC(=O)c1ccccc1 | -0.622% [at 42.4 µM] | 
38 | CCCCCc1ccc(O)cc1 | -65.3% | 
39 | CCN(CC)c1cccc(O)c1 | 0.24% | 
40 | Cc1ccc(O)c2ncccc12 |  | 13.3 µM (active)
